Test results as given in PubChem BioAssay (NCI).
About 83,000 compounds went through this panel and 20% of them were active in at least one assay; those are over-represented in the sample as a whole.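 Assay: single dose, 48 h. Readout: percent growth (0 = no net growth; negative = cell death). Active: <10.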 Active and inactive are the calls of the source.

Tests used:
Assay in all cases: NCI-60 one-dose screen, 48 h (100 = growth as untreated, 0 = no growth, -100 = all killed)
Details in all cases: 10 µM
EKVX NSCLC = tested on: EKVX NSCLC
SN12C renal = tested on: SN12C renal
UO-31 renal = tested on: UO-31 renal
TK-10 renal = tested on: TK-10 renal
ACHN renal = tested on: ACHN renal
CAKI-1 renal = tested on: CAKI-1 renal
CCRF-CEM leukemia = tested on: CCRF-CEM leukemia
MOLT-4 leukemia = tested on: MOLT-4 leukemia
RPMI-8226 leukemia = tested on: RPMI-8226 leukemia
OVCAR-8 ovarian = tested on: OVCAR-8 ovarian
OVCAR-5 ovarian = tested on: OVCAR-5 ovarian
OVCAR-4 ovarian = tested on: OVCAR-4 ovarian
SK-OV-3 ovarian = tested on: SK-OV-3 ovarian
IGROV1 ovarian = tested on: IGROV1 ovarian
OVCAR-3 ovarian = tested on: OVCAR-3 ovarian
NCI/ADR-RES ovarian = tested on: NCI/ADR-RES ovarian
T-47D breast = tested on: T-47D breast
SR leukemia = tested on: SR leukemia
HS 578T breast = tested on: HS 578T breast
A498 renal = tested on: A498 renal

Measured: growth

Cc1cc(O)c(C(C)(C)C)cc1Sc1cc(C(C)(C)C)c(O)cc1C
active: MOLT-4 leukemia 1.49%
inactive: EKVX NSCLC 40.7% | SN12C renal 58.2% | UO-31 renal 37.5% | TK-10 renal 81% | ACHN renal 60.7% | CAKI-1 renal 32.3% | CCRF-CEM leukemia 18.2% | RPMI-8226 leukemia 12.8% | OVCAR-8 ovarian 73.6% | OVCAR-5 ovarian 90.4% | OVCAR-4 ovarian 28.3% | SK-OV-3 ovarian 65.3% | IGROV1 ovarian 39.1% | OVCAR-3 ovarian 29.3% | NCI/ADR-RES ovarian 30.7% | T-47D breast 18.6%

CN(C)c1ccc(-c2cc(-c3cccc(NS(C)(=O)=O)c3)nc(N)c2C#N)cc1
inactive: EKVX NSCLC 17.3% | SN12C renal 37.9% | UO-31 renal 11.2% | TK-10 renal 42.1% | ACHN renal 26.1% | CCRF-CEM leukemia 15.9% | MOLT-4 leukemia 24.3% | OVCAR-8 ovarian 30% | OVCAR-5 ovarian 52% | OVCAR-4 ovarian 45.7% | SK-OV-3 ovarian 15.1% | IGROV1 ovarian 80.4% | HS 578T breast 15.3% | T-47D breast 80.4%
active: SR leukemia 9.27% | OVCAR-3 ovarian -48.2%

CC(C)=NNc1ncnc2c1ncn2C1OC(CO)C(O)C1O (stereo unspecified)
active: UO-31 renal -3.29% | CAKI-1 renal -19% | SK-OV-3 ovarian 4.34% | OVCAR-3 ovarian 3.84% | HS 578T breast -2.14%
inactive: EKVX NSCLC 43.7% | SN12C renal 20.5% | TK-10 renal 57.5% | ACHN renal 12.3% | CCRF-CEM leukemia 35.9% | MOLT-4 leukemia 56.4% | SR leukemia 14.4% | OVCAR-8 ovarian 25.7% | OVCAR-5 ovarian 49.2% | OVCAR-4 ovarian 26.4% | IGROV1 ovarian 64.5% | T-47D breast 19.2%

Cc1ccc(NC(=O)Nc2cccnc2)cc1NC(=O)Nc1cccnc1
inactive: EKVX NSCLC 82.4% | SN12C renal 92% | UO-31 renal 85.3% | TK-10 renal 92.1% | ACHN renal 83.8% | A498 renal 90.7% | CCRF-CEM leukemia 58.2% | MOLT-4 leukemia 66.8% | SR leukemia 31.3% | RPMI-8226 leukemia 42.9% | OVCAR-8 ovarian 73.8% | OVCAR-5 ovarian 110% | OVCAR-4 ovarian 77.7% | SK-OV-3 ovarian 101% | IGROV1 ovarian 68.5% | OVCAR-3 ovarian 93.2% | HS 578T breast 95.7% | NCI/ADR-RES ovarian 87.6% | T-47D breast 58%

CCOC(=O)C(NC(=O)C(Cl)Cl)C(O)c1ccccc1 (stereo unspecified)
inactive: EKVX NSCLC 109% | SN12C renal 98.8% | UO-31 renal 97.6% | TK-10 renal 104% | ACHN renal 107% | A498 renal 99.2% | CCRF-CEM leukemia 150% | MOLT-4 leukemia 98.3% | SR leukemia 107% | OVCAR-8 ovarian 102% | OVCAR-5 ovarian 102% | OVCAR-4 ovarian 110% | SK-OV-3 ovarian 116% | IGROV1 ovarian 77.7% | OVCAR-3 ovarian 109% | HS 578T breast 120% | NCI/ADR-RES ovarian 108% | T-47D breast 107%

COc1ccc(-c2csc(NC(=O)CSc3nc(C)c(-c4ccccc4)n3Nc3ccccc3)n2)cc1
inactive: EKVX NSCLC 38.3% | SN12C renal 42.1% | TK-10 renal 86.1% | ACHN renal 59% | CAKI-1 renal 20% | CCRF-CEM leukemia 28.3% | MOLT-4 leukemia 31.1% | RPMI-8226 leukemia 30.7% | OVCAR-8 ovarian 31.7% | OVCAR-5 ovarian 81.2% | SK-OV-3 ovarian 88.3% | IGROV1 ovarian 41.8% | OVCAR-3 ovarian 56.6% | HS 578T breast 19.8% | NCI/ADR-RES ovarian 12.1% | T-47D breast 24.8%
active: UO-31 renal 4.89%

S=c1[nH]ccn1-c1c(Cl)cccc1Cl
inactive: EKVX NSCLC 103% | SN12C renal 92.6% | UO-31 renal 91% | TK-10 renal 112% | ACHN renal 101% | A498 renal 116% | CCRF-CEM leukemia 76.7% | MOLT-4 leukemia 106% | SR leukemia 104% | RPMI-8226 leukemia 89% | OVCAR-8 ovarian 103% | OVCAR-5 ovarian 107% | OVCAR-4 ovarian 97.1% | SK-OV-3 ovarian 102% | OVCAR-3 ovarian 111% | HS 578T breast 109% | NCI/ADR-RES ovarian 102% | T-47D breast 91.2%

Nc1nc(Nc2ccccc2)n[nH]1
inactive: EKVX NSCLC 95.8% | SN12C renal 101% | UO-31 renal 82.3% | TK-10 renal 101% | ACHN renal 89.7% | A498 renal 108% | CCRF-CEM leukemia 97.7% | MOLT-4 leukemia 106% | SR leukemia 102% | RPMI-8226 leukemia 97% | OVCAR-8 ovarian 98.1% | OVCAR-5 ovarian 103% | OVCAR-4 ovarian 103% | SK-OV-3 ovarian 104% | IGROV1 ovarian 97.7% | OVCAR-3 ovarian 119% | HS 578T breast 119% | NCI/ADR-RES ovarian 96.6% | T-47D breast 91.7%

O=C(Nc1nc2ccccc2s1)Nc1ccc([N+](=O)[O-])cc1Cl
inactive: EKVX NSCLC 90.4% | SN12C renal 78.8% | UO-31 renal 26.8% | TK-10 renal 57% | ACHN renal 88% | A498 renal 106% | CCRF-CEM leukemia 57.7% | MOLT-4 leukemia 91.1% | SR leukemia 48.3% | RPMI-8226 leukemia 36.9% | OVCAR-5 ovarian 105% | SK-OV-3 ovarian 63.9% | OVCAR-3 ovarian 38.1% | HS 578T breast 70.7% | NCI/ADR-RES ovarian 14.4% | T-47D breast 61.7%
active: OVCAR-8 ovarian -26.4% | OVCAR-4 ovarian -45.6%

COc1ccccc1/C=C/C(=O)c1ccccc1
active: RPMI-8226 leukemia -36.2%
inactive: EKVX NSCLC 98.6% | SN12C renal 91.6% | UO-31 renal 60.1% | TK-10 renal 104% | ACHN renal 84.2% | A498 renal 108% | CCRF-CEM leukemia 29% | MOLT-4 leukemia 46% | OVCAR-8 ovarian 61.8% | OVCAR-5 ovarian 105% | OVCAR-4 ovarian 70.2% | SK-OV-3 ovarian 118% | IGROV1 ovarian 28.8% | OVCAR-3 ovarian 59.9% | HS 578T breast 73.9% | NCI/ADR-RES ovarian 86.7% | T-47D breast 94.8%

Cc1cc(N(CCCNc2ccnc3cc(Cl)ccc23)Cc2ccc3c(c2)OCO3)nc(N2CCCCC2)n1
active: EKVX NSCLC 2.19% | UO-31 renal -61.9% | TK-10 renal -35.3% | ACHN renal -37.7% | A498 renal -18.8% | CCRF-CEM leukemia -5.28% | MOLT-4 leukemia -27.1% | SR leukemia -41.7% | RPMI-8226 leukemia -49.5% | OVCAR-8 ovarian -11.2% | OVCAR-5 ovarian 4.69% | OVCAR-4 ovarian -9.93% | IGROV1 ovarian -51.1% | OVCAR-3 ovarian -71.8% | HS 578T breast -32.4% | NCI/ADR-RES ovarian 7.45% | T-47D breast -37.3%
inactive: SN12C renal 23.4% | SK-OV-3 ovarian 31.3%

CCN(CCCCCCN1CC(=O)N(CCCCCCN(CC)Cc2ccccc2OC)CC1=O)Cc1ccccc1OC
inactive: EKVX NSCLC 72.9% | SN12C renal 93.9% | UO-31 renal 91.9% | TK-10 renal 87.6% | ACHN renal 110% | CAKI-1 renal 90.3% | MOLT-4 leukemia 42.7% | SR leukemia 39.3% | RPMI-8226 leukemia 30.3% | OVCAR-8 ovarian 86.7% | OVCAR-5 ovarian 68.9% | OVCAR-4 ovarian 77.1% | SK-OV-3 ovarian 102% | OVCAR-3 ovarian 59.5% | NCI/ADR-RES ovarian 70.9% | T-47D breast 90.8%

N#CC1=C(Nc2ccccc2Cl)SC(c2ccccc2O)NC1=O (stereo unspecified)
inactive: EKVX NSCLC 108% | SN12C renal 102% | UO-31 renal 84.5% | TK-10 renal 134% | ACHN renal 97.7% | A498 renal 95.2% | CCRF-CEM leukemia 99.9% | MOLT-4 leukemia 104% | SR leukemia 123% | RPMI-8226 leukemia 97.1% | OVCAR-8 ovarian 111% | OVCAR-5 ovarian 105% | OVCAR-4 ovarian 111% | SK-OV-3 ovarian 116% | IGROV1 ovarian 102% | OVCAR-3 ovarian 127% | HS 578T breast 116% | NCI/ADR-RES ovarian 110% | T-47D breast 111%

CCN1Cc2c(/C=C/c3ccccc3)nc3ccc(OC)cc3c2N(c2cccc(Cl)c2)C1
inactive: EKVX NSCLC 66.9% | SN12C renal 60.6% | UO-31 renal 63.8% | TK-10 renal 101% | ACHN renal 98% | A498 renal 85.5% | CCRF-CEM leukemia 58.6% | MOLT-4 leukemia 55.4% | OVCAR-8 ovarian 89.4% | OVCAR-5 ovarian 95.4% | OVCAR-4 ovarian 67.5% | SK-OV-3 ovarian 77.3% | OVCAR-3 ovarian 74.7% | HS 578T breast 105% | NCI/ADR-RES ovarian 77.4% | T-47D breast 55.1%
active: RPMI-8226 leukemia -1.25%

Cc1nc2ccccc2c(N)c1-c1cc(C)c2c(C)nc3ccccc3c2n1
inactive: EKVX NSCLC 68.4% | SN12C renal 57.9% | TK-10 renal 14.3% | SK-OV-3 ovarian 96.7% | NCI/ADR-RES ovarian 43.8%
active: UO-31 renal -95.7% | ACHN renal -92.4% | A498 renal -12.9% | CCRF-CEM leukemia -42.1% | MOLT-4 leukemia -50.8% | SR leukemia -39.5% | RPMI-8226 leukemia -40.9% | OVCAR-8 ovarian -29.4% | OVCAR-4 ovarian -64.1% | IGROV1 ovarian -92% | OVCAR-3 ovarian -96.6% | HS 578T breast -32.3% | T-47D breast -20.4%

Cc1cc(Cl)nc(N(CCCNc2ccnc3cc(Cl)ccc23)Cc2cccs2)n1
active: UO-31 renal 5.57% | CCRF-CEM leukemia 2.62% | MOLT-4 leukemia -17.6% | RPMI-8226 leukemia -48.5% | OVCAR-8 ovarian 7.5% | IGROV1 ovarian 6.77% | NCI/ADR-RES ovarian 0.179% | T-47D breast -2.57%
inactive: EKVX NSCLC 36.4% | SN12C renal 33% | TK-10 renal 28.4% | ACHN renal 25.8% | A498 renal 19.6% | OVCAR-5 ovarian 31.8% | OVCAR-4 ovarian 11% | SK-OV-3 ovarian 46.3% | OVCAR-3 ovarian 25.9% | HS 578T breast 48.6%

CN(C)c1ccc(Cc2ccc(N(C)C)cc2Cl)c(Cl)c1
inactive: EKVX NSCLC 103% | SN12C renal 99.2% | UO-31 renal 67.6% | TK-10 renal 88.9% | ACHN renal 98.4% | CAKI-1 renal 99.1% | CCRF-CEM leukemia 91.6% | MOLT-4 leukemia 46% | RPMI-8226 leukemia 81.1% | OVCAR-8 ovarian 101% | OVCAR-5 ovarian 99.6% | OVCAR-4 ovarian 78.6% | SK-OV-3 ovarian 103% | IGROV1 ovarian 90.7% | OVCAR-3 ovarian 94.9% | NCI/ADR-RES ovarian 101% | T-47D breast 87.1%
